Compound activity from PubChem BioAssay.
In the library only some 1.5% were active in any assay of this set; here they are far more common.
NOD2 RIPK2 PPI = blocks binding of human NOD2 to RIPK2; O43353; hit rate 0.38% among 360,000; CHO BLA complementation NOD2-RIPK2, CCF4 ratio; inhibition, % at 4.98 µM; in the data active means inhibition above about 21%
Target sequence (O43353 whole entry, looked up): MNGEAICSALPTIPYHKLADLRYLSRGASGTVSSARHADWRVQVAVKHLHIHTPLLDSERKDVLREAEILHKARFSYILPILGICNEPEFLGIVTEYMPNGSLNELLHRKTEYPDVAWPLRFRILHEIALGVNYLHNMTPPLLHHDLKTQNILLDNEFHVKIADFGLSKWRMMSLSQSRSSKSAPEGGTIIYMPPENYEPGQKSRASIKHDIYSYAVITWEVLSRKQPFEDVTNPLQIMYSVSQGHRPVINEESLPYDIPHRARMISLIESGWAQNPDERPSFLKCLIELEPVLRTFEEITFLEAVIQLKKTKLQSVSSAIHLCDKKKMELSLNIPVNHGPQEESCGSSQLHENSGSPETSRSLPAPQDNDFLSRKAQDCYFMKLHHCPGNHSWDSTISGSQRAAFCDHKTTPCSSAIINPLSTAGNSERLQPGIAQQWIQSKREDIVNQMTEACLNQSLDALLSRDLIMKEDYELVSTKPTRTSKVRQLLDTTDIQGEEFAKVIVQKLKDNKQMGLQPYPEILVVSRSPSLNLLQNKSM
B2AR ag = activates human beta-2 adrenergic receptor causing internalization | P07550 | Am2.2-beta2AR cells, FAP receptor internalization, flow cytometry | response, % (concentration not given with the values) | hit rate 0.43% among 340,000 | AID 504454;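 active means response above a set limit, near 3 SD of response in nonfluorescent compounds, cut at about 42% in these data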
TLR9-MyD88 block = TLR9-MyD88 interaction inhibition | CHO BLA complementation TLR9-MyD88, CCF4 FRET ratio | inhibition, % at 4.98 µM | hit rate 0.21% among 340,000;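 active means inhibition above the mean over all tested compounds plus 3 SD, cut at about 21% in these data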
NTR1 agonist = NTR1 (human) agonism; hit rate 0.17% among 330,000; activation, % at 20 µM; P30989; NTR1-U2OS beta-arrestin-GFP spot imaging, agonist mode; AID 493036;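 active means activation at or above 40% of the spot to cytoplasm intensity ratio, with at least 20 cells analyzed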
ABHD5 PLIN5 PPI = inhibitors of human ABHD5-perilipin-5 interaction. hit rate 0.78% among 360,000. Split G. princeps luciferase complementation, luminescence, 4 h. inhibition, % at 4 µM. Q00G26+Q8WTS1;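 active means inhibition above the mean inhibition across every tested compound plus 3 SD, cut at about 22% in these data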
TLR4-MyD88 BLA = inhibitors of human TLR4-MyD88 binding; O00206+Q99836; HeLa CL3-4 TLR4/MyD88 BLA complementation, FRET ratio; inhibition, % at 8.4 µM; hit rate 0.18% among 200,000; in the data active means inhibition above about 25%
NOD2-RIPK2 conf = NOD2-RIPK2 interaction inhibition confirmed; AID 624370; hit rate 70% among 1,200; inhibition, % at 4.98 µM; shares compounds with NOD2 RIPK2 PPI; CHO cells, NOD2-RIPK2 BLA complementation, CCF4 FRET;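 active means mean inhibition across replicates above a set limit taken from the earlier primary screen, cut at about 21% in these data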
NOD2 BLA counter = counter-screen for NOD2-RIPK2 interaction inhibitors: BLA reporter; inhibition, % at 4.98 µM; hit rate 57% among 1,200; CHO BLA reporter, CCF4 FRET ratio, counterscreen; shares compounds with NOD2 RIPK2 PPI;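 active means mean inhibition above the low-control mean inhibition plus three low-control SD, cut at about 11% in these data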
Hits are given with their value; 0 = inactive; - = not tested or not shown.

SMILES | NOD2 RIPK2 PPI | B2AR ag | TLR9-MyD88 block | NTR1 agonist | ABHD5 PLIN5 PPI | TLR4-MyD88 BLA | NOD2-RIPK2 conf | NOD2 BLA counter
c1ccc(-c2nc3c4ccccc4ccn3c2CN2CCOCC2)cc1 | 0 | 0 | 0 | 0 | 0 | - | - | -
CCOC(=O)C1=C(C)NC(C)=C(C(=O)OCC)C1C(=O)OCC(N)=O | 0 | 0 | 0 | 0 | 0 | 0 | - | -
CC(C)(C)NC(=O)C(c1ccnc2ccccc12)n1c(=O)c(-c2ccccc2)nc2ccccc21 (centres undefined) | 0 | - | - | - | 0 | - | - | -
N#Cc1cn(Cc2cccc(Cl)c2)c2ccccc12 | 0 | 0 | 0 | 0 | 0 | 0 | - | -
COCCn1c(=O)[nH]c2cc(C(=O)Nc3nnc(C)s3)ccc21 | 94.0 | 0 | 0 | 0 | 0 | - | 0 | 0
C1=Nc2ccccc2CN1c1ccccc1 | 0 | 0 | 0 | 0 | 0 | 0 | - | -
Cc1ccc2c(c1)=N/C(=N\c1[nH]c(O)c3ccccc13)N=2 | 29.4 | - | 0 | - | 0 | - | 50.6 | 48.5
Cn1nnnc1Sc1ncnc2scc(-c3ccc(F)cc3)c12 | 0 | 0 | 0 | 0 | 0 | 0 | - | -
O=C(Nc1ccc2ccccc2c1)C(c1ccccc1F)n1c(=O)c(-c2cc3ccccc3[nH]2)nc2ccccc21 (centres undefined) | 44.9 | - | - | - | 0 | - | 41.8 | 66.7
O=C(c1ccc(OC2CCN(Cc3cccc(F)c3)CC2)cc1)N1CCCCC1 | 0 | 0 | 0 | 0 | 0 | - | - | -
O=C(NC1CCCCC1)C(c1ccncc1)n1c(=O)c(-c2cc3ccccc3[nH]2)nc2ccccc21 (centres undefined) | 53.1 | - | - | - | 0 | - | 47.6 | 68.2
O=c1sc(/C=N/Nc2ccccc2)c(Cl)n1Cc1ccccc1 | 29.4 | 0 | 0 | 0 | 0 | 0 | 0 | 0
COc1cccc(/C=N/Nc2ccc([N+](=O)[O-])cc2)c1O | 0 | 0 | 0 | 0 | 0 | - | - | -
Cc1ccccc1NC(=O)c1sc2nc3c(c(-c4ccco4)c2c1N)CCCC3 | 39.2 | 0 | 0 | 0 | 0 | 0 | 51.0 | 56.2
Cc1cccc2nc(CSc3ccccc3N)cn12 | 0 | 0 | 0 | 0 | 0 | 0 | - | -
Cc1cccc(Nc2nnc(SC(C)C(=O)NC3CC3)s2)c1 (centres undefined) | 0 | 0 | 0 | 0 | 0 | - | - | -
CC(C)(C)CC(C)(C)NC(=S)Nc1ccc2nc(-c3ccccn3)c(-c3ccccn3)nc2c1 | 32.0 | 0 | 0 | 0 | 0 | 0 | 0 | 0
CC(c1ccccc1)n1c(CCCO)nc2ccccc21 (centres undefined) | 23.9 | 0 | 0 | 0 | 0 | - | 0 | 0
COc1ccc(-c2csc(-c3cc4ccccc4oc3=N)n2)cc1 | 31.1 | 0 | 0 | 0 | 0 | 0 | 0 | 22.7
CCC(C)(C)n1nnnc1C(C(C)C)N(Cc1ccco1)Cc1cc2cc3c(cc2[nH]c1=O)OCO3 (centres undefined) | 43.8 | 0 | 0 | 0 | 0 | 0 | 0 | 0
COc1ccc(NC(=O)C(c2ccccc2)n2c(=O)c(-c3cc4ccccc4[nH]3)nc3ccccc32)cc1 (centres undefined) | 46.8 | - | - | - | 0 | - | 42.3 | 65.2
CC(=O)Nc1ccc(OCc2cccc([N+](=O)[O-])c2)cc1 | 0 | 0 | 0 | 0 | 0 | 0 | - | -
CC1(C)Cc2c(sc3nc(-c4cc5ccccc5o4)n(N)c(=O)c23)CO1 | 23.5 | 0 | 0 | 0 | 0 | 0 | 0 | 0
Nc1ccc2nc3c(=O)n(CCc4ccccc4)c(=O)[nH]c3nc2c1 | 37.5 | 0 | - | 0 | 0 | - | 36.1 | 35.1
CCCCn1c(=O)[nH]c2nc3cc(N)ccc3nc2c1=O | 26.2 | 0 | 0 | - | 0 | 0 | 31.1 | 36.8
SMILES | NOD2 RIPK2 PPI | B2AR ag | TLR9-MyD88 block | NTR1 agonist | ABHD5 PLIN5 PPI | TLR4-MyD88 BLA | NOD2-RIPK2 conf | NOD2 BLA counter
O=C1c2cccc3cc([N+](=O)[O-])cc(c23)C(=O)N1CC1CCCO1 (centres undefined) | 24.2 | 0 | 0 | 0 | 0 | - | 0 | 0
COCCn1c(=O)[nH]c2cc(C(=O)Nc3cc(OC)c(OC)c(OC)c3)ccc2c1=O | 0 | 0 | 0 | 0 | 0 | - | - | -
COc1ccc(-c2nc3ccc(Cl)cn3c2Cc2cccc(F)c2)cc1OC | 0 | - | - | - | 0 | - | - | -
COc1ccc(CNC(=O)Nc2nnc([C@@H]3C[C@H](O)[C@@H](CO)O3)s2)cc1 | 0 | - | - | - | 0 | - | - | -
c1ccc(C[C@H]2CN=C(Nc3ccccc3)N2CC2CCCC2)cc1 | 0 | - | - | - | 0 | - | - | -
CCCCC[C@@H](C)N1C[C@@H](COCc2ccccc2)Oc2cc(N3CC[C@H](N(C)C)C3)ccc2S1(=O)=O | 0 | - | - | - | 0 | - | - | -
O=C(Nc1ccc2c(c1)OCCO2)C(c1ccccc1)n1c(=O)c(-c2cc3ccccc3[nH]2)nc2ccccc21 (centres undefined) | 48.2 | - | - | - | 0 | - | 40.9 | 63.6
CCc1ccc2nc(N(CCN(C)C)C(=O)/C=C/c3cccs3)sc2c1 | 0 | 0 | 0 | 0 | 0 | - | - | -
O=C(CC(=O)N/N=C\c1ccccc1)NCCc1ccccc1 | 21.9 | 0 | 0 | 0 | 0 | - | 0 | 0
Cc1ccccc1N1CCN(C(=S)c2ccccc2)CC1 | 24.1 | 0 | 0 | 0 | 0 | 0 | 0 | 0
CCC(C)CN1C(=O)CSCC1(C)C(=O)Nc1ccc2c(c1)OCCO2 (centres undefined) | 0 | - | - | - | 0 | - | - | -
Cc1c(C(=O)N2CCCC2)oc2c1-c1[nH]ncc1CC2 | 20.9 | 0 | 0 | 0 | 0 | 0 | 0 | 0
COC(=O)C1=CN(c2cccc(OCc3ccccc3)c2)C(N)=C(C#N)C1c1cccc(OC)c1OC (centres undefined) | 0 | - | - | - | 0 | - | - | -
O=C(Cc1ccc(NC(=O)C2CCN(C(=O)C3CC3)CC2)cc1)Nc1cccc(C(=O)N2CCCCC2)c1 | 0 | 0 | 0 | - | 0 | - | - | -
O=C(/C=C/c1c[nH]c2ccccc12)c1ccccc1 | 30.5 | 0 | 0 | 0 | 0 | 0 | 29.9 | 34.9
OC[C@@H]1CN(Cc2ccccc2)C[C@H](n2cnc3c(NCc4ccncc4)ncnc32)O1 | 0 | - | - | - | 0 | - | - | -
CCOC(=O)c1c(C)[nH]c(C2=NNC(=Nc3ccc(OCC)cc3)SC2)c1C | 35.3 | 0 | 0 | - | 0 | 0 | 0 | 0
Cc1cccc(NS(=O)(=O)c2ccc(-c3cnc(C4CC4)o3)cc2)c1C | 26.0 | 0 | 0 | 0 | 0 | - | 0 | 0
O=C(NC1CCCCC1)C(c1ccc(C(F)(F)F)cc1)n1c(=O)c(-c2cc3ccccc3[nH]2)nc2ccccc21 (centres undefined) | 41.1 | - | - | - | 0 | - | 35.6 | 66.1
CC(C)(C)NC(=O)C(c1ccccc1F)n1c(=O)c(-c2cc3ccccc3[nH]2)nc2ccccc21 (centres undefined) | 50.3 | - | - | - | 0 | - | 46.3 | 67.7
CC1(C(=O)NS(=O)(=O)c2ccc(C#N)cc2)CCN1C(=O)Cc1cc(F)ccc1F (centres undefined) | 0 | - | - | - | 0 | - | - | -
CCN(CC)c1ccc(C=C(c2nnnn2-c2ccc(C)cc2)c2nnnn2-c2ccc(C)cc2)cc1 | 22.0 | 0 | 0 | 0 | 0 | 0 | 27.9 | 34.1
CC(C)(C)NC(=O)C(c1ccnc2ccccc12)n1c(=O)c(-c2cc3ccccc3[nH]2)nc2ccccc21 (centres undefined) | 49.3 | - | - | - | 0 | - | 45.6 | 65.5
COCCN(CC(=O)Nc1cccc(C)c1C)C(=O)/C=C/c1ccc2c(c1)OCCO2 | 0 | - | 0 | - | 0 | - | - | -
